# Results from PubChem BioAssay.
# The source made the active and inactive calls.
# Tests used:
# [1] = test system: Plasmodium falciparum Sir2 (PF13_0152, Sir2A); test: pfSir2 binders on small-molecule microarrays, primary screen, biochemical, small-molecule microarray, 635 nm fluorescence (AID 1098); settings: small-molecule microarray binding, fluorescence 635 nm; higher = more signal;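 also: score merges spot fluorescence intensity with its signal-to-noise ratio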
# [2] = small-molecule microarray binders of probe aDKK1, primary screen, biochemical, biotinylated probe, 635/667 nm fluorescence (AID 1099); settings: higher = more signal;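 also: score merges 667nm spot fluorescence with signal to noise across triplicate slides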
# [3] = small-molecule microarray binders of probe aCHRDL2, primary screen, biochemical, biotinylated probe, 635/667 nm fluorescence (AID 1100); settings: higher = more signal
# [4] = splicing luciferase reporter signal modulators, primary screen, spliceosome inhibition project, cell-based, HEK293, splice +/- reporter (AID 1101); settings: luminescence, 24 h, higher = more signal, called active from +8 up or from −8 down;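 also: HEK293 cells carrying a splicing-competent luciferase reporter gene; test concentration not given here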
# [5] = target: Fibroblast growth factor 10 (Homo sapiens) (UniProt O15520); test: FGF10 binders on small-molecule microarrays, primary screen, biochemical, small-molecule microarray, 635 nm fluorescence (AID 1102); settings: FGF10 binding, fluorescence 635 nm, higher = more signal
# [6] = test system: glycogen synthase kinase-3 (GSK3A per assay name; protocol says GSK3B); test: GSK3 binders on small-molecule microarrays, primary screen, biochemical, small-molecule microarray, 635 nm fluorescence, GSK3A (AID 1103); settings: small-molecule microarray binding, fluorescence 635 nm; higher = more signal; also: the record names both GSK3A and GSK3B
# [7] = target: Epidermal growth factor receptor (Homo sapiens) (UniProt P00533); test: EGFR binders on small-molecule microarrays, primary screen, biochemical, small-molecule microarray, 635 nm fluorescence (AID 1104); settings: EGFR binding, higher = more signal;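 also: score merges 667 nm emission intensity with spot signal to noise over triplicate slides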
# [8] = target: Follistatin-related protein 3 (Homo sapiens) (UniProt O95633); test: FSTL3 binders on small-molecule microarrays, primary screen, biochemical, small-molecule microarray, 635 nm fluorescence (AID 1105); settings: FSTL3 binding, higher = more signal;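 also: score merges emission near 667 nm and signal to noise per printed spot across three slides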
# [9] = target: Dickkopf-related protein 1 (Homo sapiens) (UniProt O94907); test: DKK1 binders on small-molecule microarrays, primary screen, biochemical, small-molecule microarray, 635 nm fluorescence scan (AID 1106); settings: DKK1 binding, higher = more signal;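 also: score merges emission near 667 nm with signal to noise over three replicate slides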
# [10] = test system: Inhibin beta A chain (activin A); test: INHBA (activin A) binders on microarrays, primary screen, biochemical, small-molecule microarray, 635 nm fluorescence scan (AID 1107); settings: small-molecule microarray binding, higher = more signal;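 also: mouse activin A protein probed at 4.33 µg/mL on printed slides; score merges bound-protein fluorescence near 667 nm with spot signal-to-noise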
# [11] = test system: Human papillomavirus type 1a protein E7 (residues 44-93); test: HPV1a E7 fragment binders on microarrays, primary screen, biochemical, small-molecule microarray, residues 44-93, 635 nm fluorescence (AID 1108); settings: small-molecule microarray binding, fluorescence 635 nm; higher = more signal;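 also: E7 fragment applied at 1 µg/mL in TBST for 1 h at 4 C; score combines spot fluorescence with its signal to noise ratio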
# [12] = modulators of HCV replicon luciferase signal, primary screen, HCV replication inhibitor project, Huh7 cells, luciferase reporter (AID 1109); settings: 48 h, higher = more signal;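 also: huh7 hepatoma cells harbouring a luciferase neomycin HCV replicon reporter; luciferase luminescence as measure of HCV replicon replication; test concentration not given here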
# [13] = target: Left-right determination factor 2 (Homo sapiens) (UniProt O00292); test: LEFTY2 binders on small-molecule microarrays, primary screen, biochemical, small-molecule microarray, 635 nm fluorescence scan (AID 1110); settings: LEFTY2 binding, higher = more signal
# [14] = target: Calmodulin-1 (Homo sapiens) (UniProt P0DP23); test: CALM1 binders on microarrays, EGTA buffer, profiling panel, biochemical, small-molecule microarray, Cy5-labelled CALM1 (AID 1111); settings: Cy5-CALM1 binding fluorescence, higher = more signal;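 also: labelled calmodulin applied in Tris saline Tween buffer holding calcium plus EGTA and DTT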
# [15] = target: Calmodulin-1 (Homo sapiens) (UniProt P0DP23); test: calcium-bound CALM1 binders on microarrays, profiling panel, artefact control for SMM control-protein annotation, biochemical, small-molecule microarray, Cy5-labelled CALM1, plus calcium (AID 1112); settings: Cy5-CALM1 binding fluorescence, higher = more signal;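 also: score merges spot fluorescence with signal to noise from triplicate slides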
# [16] = small-molecule microarray binders of probe aWnt5a, primary screen, biochemical, biotinylated probe, 635/667 nm fluorescence (AID 1113); settings: higher = more signal;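 also: score merges 667 nm fluorescence intensity with signal-to-noise per printed feature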
# [17] = small-molecule microarray binders of probe aShh, primary screen, biochemical, biotinylated probe, 635/667 nm fluorescence (AID 1114); settings: higher = more signal;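 also: probe is biotin-labelled aShh protein from a stem cell growth factor screen; measures binding of labelled protein to compounds printed on the slide; score merges feature fluorescence at 667 nm with signal-to-noise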
# [18] = small-molecule microarray binders of probe aNog, primary screen, biochemical, biotinylated probe, 635/667 nm fluorescence (AID 1115); settings: higher = more signal;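 also: probe is biotinylated aNog protein used at 0.15 µg/mL for 1 h at 4 C; z-score combines 667 nm fluorescence of each spot with its signal to noise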
# [19] = target: Torsin-1A-interacting protein 1 (Homo sapiens) (UniProt Q5JTV8); test: LAP1 binders from COS7 cell lysate, primary screen, small-molecule microarray, 635/667 nm fluorescence (AID 1116); settings: COS7-hLAP1 lysate binding, 635 nm fluorescence, higher = more signal
# [20] = target: Alpha-bungarotoxin (Bungarus multicinctus) (UniProt P60615); test: alpha-bungarotoxin binders on microarray, profiling panel, artefact control for SMM control protein annotation, biochemical, small-molecule microarray, Alexa647 label, 635/667 nm fluorescence (AID 1117); settings: alpha-BTX-A647 binding fluorescence, higher = more signal
# Sequence of Alpha-bungarotoxin (Bungarus multicinctus) (P60615 whole entry, looked up): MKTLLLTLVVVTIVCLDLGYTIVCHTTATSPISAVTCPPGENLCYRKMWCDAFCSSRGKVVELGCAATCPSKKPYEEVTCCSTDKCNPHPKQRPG
# Sequence of Dickkopf-related protein 1 (Homo sapiens) (O94907 whole entry, looked up): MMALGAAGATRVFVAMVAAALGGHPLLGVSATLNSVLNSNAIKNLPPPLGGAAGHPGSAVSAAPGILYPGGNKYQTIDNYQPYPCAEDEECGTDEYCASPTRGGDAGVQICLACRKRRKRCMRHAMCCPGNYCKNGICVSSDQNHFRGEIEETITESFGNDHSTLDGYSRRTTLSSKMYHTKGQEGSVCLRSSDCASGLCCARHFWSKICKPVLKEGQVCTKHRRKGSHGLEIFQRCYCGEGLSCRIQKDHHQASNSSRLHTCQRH
# Sequence of Follistatin-related protein 3 (Homo sapiens) (O95633 whole entry, looked up): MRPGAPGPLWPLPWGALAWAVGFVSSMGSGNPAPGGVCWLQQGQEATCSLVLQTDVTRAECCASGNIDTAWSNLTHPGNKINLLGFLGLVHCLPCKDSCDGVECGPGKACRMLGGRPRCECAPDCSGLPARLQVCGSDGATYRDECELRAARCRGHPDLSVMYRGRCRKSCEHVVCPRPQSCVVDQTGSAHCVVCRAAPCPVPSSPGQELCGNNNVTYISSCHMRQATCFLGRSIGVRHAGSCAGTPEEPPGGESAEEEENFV
# Sequence of Torsin-1A-interacting protein 1 (Homo sapiens) (Q5JTV8 whole entry, looked up): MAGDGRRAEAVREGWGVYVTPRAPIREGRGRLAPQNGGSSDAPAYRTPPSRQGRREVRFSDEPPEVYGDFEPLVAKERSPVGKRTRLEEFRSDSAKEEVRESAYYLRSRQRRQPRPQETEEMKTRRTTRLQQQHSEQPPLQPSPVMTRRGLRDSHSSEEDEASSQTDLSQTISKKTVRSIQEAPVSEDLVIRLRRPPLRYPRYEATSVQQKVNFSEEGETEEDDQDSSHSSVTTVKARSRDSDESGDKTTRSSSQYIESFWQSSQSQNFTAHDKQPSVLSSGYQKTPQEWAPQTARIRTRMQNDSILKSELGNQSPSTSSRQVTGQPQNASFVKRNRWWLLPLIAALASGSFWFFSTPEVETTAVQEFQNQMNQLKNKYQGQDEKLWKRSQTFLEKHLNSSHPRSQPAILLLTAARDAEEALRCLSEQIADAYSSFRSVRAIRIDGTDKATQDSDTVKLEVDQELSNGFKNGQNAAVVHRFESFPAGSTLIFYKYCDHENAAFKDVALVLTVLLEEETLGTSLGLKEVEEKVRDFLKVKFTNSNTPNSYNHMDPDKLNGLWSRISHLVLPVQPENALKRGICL
# Sequence of Left-right determination factor 2 (Homo sapiens) (O00292 whole entry, looked up): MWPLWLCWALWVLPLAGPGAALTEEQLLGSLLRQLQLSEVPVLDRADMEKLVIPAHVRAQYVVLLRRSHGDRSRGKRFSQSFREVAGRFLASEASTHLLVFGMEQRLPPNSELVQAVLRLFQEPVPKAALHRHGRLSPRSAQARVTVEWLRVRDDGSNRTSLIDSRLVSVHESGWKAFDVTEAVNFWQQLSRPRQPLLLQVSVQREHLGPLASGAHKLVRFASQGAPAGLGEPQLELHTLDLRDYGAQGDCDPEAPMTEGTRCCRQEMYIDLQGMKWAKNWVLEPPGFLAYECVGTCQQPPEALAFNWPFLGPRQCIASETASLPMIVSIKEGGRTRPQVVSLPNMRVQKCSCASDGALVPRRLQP
# Sequence of Fibroblast growth factor 10 (Homo sapiens) (O15520 whole entry, looked up): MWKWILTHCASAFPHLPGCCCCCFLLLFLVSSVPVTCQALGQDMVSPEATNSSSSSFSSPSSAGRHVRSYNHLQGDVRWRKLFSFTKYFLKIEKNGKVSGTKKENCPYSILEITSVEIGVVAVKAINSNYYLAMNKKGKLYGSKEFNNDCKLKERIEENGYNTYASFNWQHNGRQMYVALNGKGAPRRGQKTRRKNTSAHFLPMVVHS
# Sequence of Epidermal growth factor receptor (Homo sapiens) (P00533 whole entry, looked up): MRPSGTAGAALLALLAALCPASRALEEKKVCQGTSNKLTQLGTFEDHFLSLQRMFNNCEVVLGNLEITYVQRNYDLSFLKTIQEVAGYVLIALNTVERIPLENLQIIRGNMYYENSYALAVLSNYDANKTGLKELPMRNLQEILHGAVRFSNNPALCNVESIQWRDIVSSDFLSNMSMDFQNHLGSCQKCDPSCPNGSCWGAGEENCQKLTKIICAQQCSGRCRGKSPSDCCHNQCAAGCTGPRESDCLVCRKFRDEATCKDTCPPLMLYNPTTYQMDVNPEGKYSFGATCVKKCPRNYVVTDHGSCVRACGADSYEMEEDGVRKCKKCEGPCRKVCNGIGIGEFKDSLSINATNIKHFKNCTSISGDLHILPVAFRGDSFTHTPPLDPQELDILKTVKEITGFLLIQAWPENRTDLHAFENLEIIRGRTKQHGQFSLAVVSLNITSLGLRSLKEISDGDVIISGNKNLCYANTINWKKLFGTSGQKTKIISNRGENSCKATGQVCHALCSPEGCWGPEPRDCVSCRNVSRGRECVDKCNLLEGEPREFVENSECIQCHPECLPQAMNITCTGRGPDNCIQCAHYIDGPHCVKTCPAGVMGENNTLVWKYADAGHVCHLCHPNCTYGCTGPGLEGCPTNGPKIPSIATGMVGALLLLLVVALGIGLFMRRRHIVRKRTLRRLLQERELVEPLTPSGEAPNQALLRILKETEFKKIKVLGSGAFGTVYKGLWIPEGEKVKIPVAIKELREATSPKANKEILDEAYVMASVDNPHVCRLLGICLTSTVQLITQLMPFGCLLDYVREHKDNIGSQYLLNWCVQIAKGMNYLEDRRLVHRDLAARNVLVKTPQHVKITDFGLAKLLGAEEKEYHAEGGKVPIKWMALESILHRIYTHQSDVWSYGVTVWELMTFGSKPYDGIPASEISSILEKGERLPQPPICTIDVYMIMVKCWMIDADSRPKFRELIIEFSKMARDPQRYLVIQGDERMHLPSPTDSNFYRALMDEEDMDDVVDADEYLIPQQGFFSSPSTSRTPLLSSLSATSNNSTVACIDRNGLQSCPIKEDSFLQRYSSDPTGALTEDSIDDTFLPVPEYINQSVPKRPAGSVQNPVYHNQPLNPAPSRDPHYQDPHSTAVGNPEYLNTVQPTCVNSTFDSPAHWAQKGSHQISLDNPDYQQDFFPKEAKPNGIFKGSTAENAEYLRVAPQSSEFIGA
Structure (SMILES),composite z-score [1],composite z-score [2],composite z-score [3],z-score [4],composite z-score [5],composite z-score [6],composite z-score [7],composite z-score [8],composite z-score [9],composite z-score [10],composite z-score [11],z-score [12],composite z-score [13],composite z-score [14],composite z-score [15],composite z-score [16],composite z-score [17],composite z-score [18],composite z-score [19],composite z-score [20]
C[N+](C)(C)CCCCNC(=O)[C@H]1C[C@H]2C(=O)NCC(=O)N2[C@H]1c1ccc(O)cc1,1.29,0.0645,-0.31,-1.01 (inactive),1.42,1.35,1.12,1.44,1.47,0.952,0.0571,-0.463,0.794,-1.08,-0.966,-0.103,-0.291,-0.0037,0.721,0.832
CN(C)CCCNC(=O)[C@@]1(Cc2ccccc2I)c2ccccc2C(=O)N(Cc2ccccc2Cl)[C@H]1c1ccc(CO)cc1,1.56,0.94,1.33,-3.68 (inactive),0.247,0.122,-1.4,-0.509,-0.83,1.03,-0.93,-3.47,-1.3,1.48,0.775,0.157,-0.12,-0.784,0.461,1.27
COc1cc(NN2C(C(O)c3ccc(I)cc3)C=CC3C(=O)N(C)C(=O)C32)cc(OC)c1OC (stereo not given),0.719,0.986,1.02,0.037 (inactive),-0.0431,-0.217,-0.391,-0.602,-1.18,1.29,0.539,-1.32,-0.379,0.143,0.476,0.0077,0.289,-0.0247,0.917,-0.161
CCCCC(=C=CC[C@H](O)c1cccc(OCCO)c1)C[C@H](O)COCc1ccccc1,0.766,-0.31,-0.053,-0.992 (inactive),0.688,-0.207,-0.572,-0.117,-0.627,0.58,0.49,-1.88,-0.466,-0.59,-0.897,-0.148,-0.154,-0.397,-0.432,-0.283
O=C1C[C@@](C(=O)O)(c2ccc([N+](=O)[O-])cc2)[C@@H](c2ccc(CO)cc2)N1CC12CC3CC(CC(C3)C1)C2,1.23,0.28,0.771,0.66 (inactive),1.18,0.386,0.259,0.554,-0.148,0.532,1.4,-1.94,0.408,1.09,0.472,-0.172,0.358,0.995,1.41,1.2
COC(=O)[C@]1(Cc2ccccc2CN=[N+]=[N-])N=C(c2ccc(OCCCO)cc2)O[C@@H]1c1ccccc1,1.15,-0.0032,0.987,-2.04 (inactive),-1.34,-1.08,-1.46,-0.869,-1,0.53,-1.61,-3.19,-1.63,-0.103,0.128,-0.228,-0.0793,-0.361,-1.18,1.13
COc1cc(C(O)C2C=CC3C(=O)NC(=O)C3N2Nc2ccc(Cl)cc2Cl)cc(OC)c1OC (stereo not given),1.18,0.88,1.12,0.734 (inactive),0.746,0.189,-0.0874,1.28,-0.675,1.11,1.44,0.221,-0.118,2.03,0.866,0.0809,-0.0243,1.22,1.22,0.877
CN(C)C(=O)[C@@]1(CCS(=O)(=O)c2ccccc2)N=C(c2ccc(OCCCO)cc2)O[C@H]1c1ccccc1CN=[N+]=[N-],1.02,0.182,0.286,-0.863 (inactive),1.41,1.36,0.27,0.922,0.52,0.69,1.42,-1.28,0.446,1.42,-0.335,0.063,0.108,-0.274,1.09,1.06
CC[C@@H]1[C@@H]2C3C(=O)N(CC)C(=O)C3CC(=O)[C@@H]2[C@H](c2ccc(C)cc2)N1S(=O)(=O)c1ccc(C)cc1 (stereo not given in full),0.426,0.384,0.246,-1.52 (inactive),0.859,1.31,0.174,0.748,0.238,0.241,1.42,-1.64,0.336,0.742,0.409,-0.0761,0.232,-0.546,1.22,0.564
O=C1C[C@@](C(=O)NCc2ccccc2)(c2ccc([N+](=O)[O-])cc2)[C@@H](c2ccc(CO)cc2I)N1C1CCCCC1,0.838,1.78,0.652,-0.551 (inactive),0.7,1.16,0.768,1.33,0.876,0.654,1.14,-2.36,0.597,0.261,0.315,0.0733,0.192,-0.175,0.52,0.414
CN1C(=O)C2C=CC(C(O)COCc3ccccc3)N(Nc3ccccc3)C2C1=O (stereo not given),0.867,-0.109,0.285,1.43 (inactive),0.558,0.453,0.132,1.06,0.0378,1.18,0.372,0.74,0.0615,-0.0981,-0.57,0.0403,-0.0793,1.03,0.661,0.347
C=CCNC(=O)[C@H]1[C@@H]2C(=O)O[C@@H](c3ccccc3)[C@@H](c3ccccc3)N2[C@@H](c2ccc(O)cc2)[C@]12C(=O)N(C(=O)OCCOC)c1ccc(C#CC3(O)CCCCCC3)cc12,1.35,0.263,0.468,0.0928 (inactive),0.385,0.716,0.228,0.33,0.138,1.09,0.739,-0.302,-0.326,0.487,0.205,-0.0445,0.0469,0.268,1.16,1.2
Cc1ccc(C(C)CC(O)C2C=CC3C(=O)N(Cc4ccccc4)C(=O)C3N2n2cnnc2)o1 (stereo not given),0.755,1.85,1.03,-0.665 (inactive),0.841,0.866,0.0138,0.668,-0.484,1.09,1.22,0.236,-0.304,0.455,0.0454,0.688,0.765,2.12,0.342,0.279
C=CCC(OC(C)=O)[C@@H]1[C@@H](N(Cc2cccc3ccccc23)C(=O)Cc2ccc(F)cc2)c2cc(OCCCO)ccc2N1C(=O)Cc1ccc(OC)cc1 (stereo not given in full),-0.44,-0.0312,0.0398,-1.07 (inactive),0.398,-0.0555,-0.0723,0.665,0.104,1.25,0.0243,-0.81,0.584,0.965,-0.652,-0.197,-0.0557,-0.122,-0.0854,-0.0482
C=C(CCCC)/C(=C/C[C@@H](OC(=O)c1ccncc1)c1ccccc1OCCO)c1cc(C(=O)OC)ccc1OC,0.96,-0.0551,-0.133,-0.322 (inactive),0.659,0.272,0.145,0.422,0.135,0.851,1.4,-2.61,0.0979,-0.154,-0.351,-0.0735,-0.0626,-0.518,0.603,1.93
C=C(COC)C(=O)CC[C@H](OC(=O)c1ccccc1-c1ccccc1C(=O)O)c1ccc(OCCO)cc1,1.53,-0.203,0.0518,0.287 (inactive),1.35,0.667,-0.237,1.05,0.701,1.1,0.701,-1.06,0.419,0.0421,-0.774,-0.148,0.351,0.229,3.05,1.16
C=CCN1C(=O)[C@@]2(O[C@@H](CCO)[C@H]([Si](C)(C)c3ccc(OC)cc3)[C@H]2C)c2cc(NC(=O)[C@H](C)O)ccc21,1.53,-0.474,-0.0061,-2.46 (inactive),1.26,1.3,-0.242,0.254,0.147,-0.156,1.37,-3.03,0.256,0.929,-0.377,0.0279,0.0639,-0.21,1.2,0.175
CN1C(=O)C2C=CC(C(O)c3cccc4ccccc34)N(NC(=O)OC(C)(C)C)C2C1=O (stereo not given),1.37,1.33,1.43,2.35 (inactive),0.373,1.03,-0.0459,0.85,-0.123,0.844,1.28,-0.602,-0.22,2.49,1.43,-0.0512,-0.0813,-0.125,2.66,1.19
COC(=O)[C@H]1N=C(c2ccc(OCCCO)cc2)O[C@H]1c1ccccc1CN=[N+]=[N-],0.555,0.613,1.22,-0.0171 (inactive),-0.418,-1.04,-0.771,-0.605,-1.56,0.635,1.05,-2.03,-1.16,0.452,0.516,0.0495,0.105,1.64,0.431,0.534
C=C(COC)C(=O)CC[C@H](OC(=O)c1ccccc1-c1ccccc1C(=O)O)c1ccc(CO)o1,0.806,-0.416,-0.479,-0.0254 (inactive),1.43,0.645,-0.358,0.451,0.532,1.19,0.544,-0.115,0.27,-0.271,-0.564,-0.128,-0.0553,-0.137,0.77,0.239
CC(C)C[C@@H]1NC(=O)[C@@H]2C[C@H](C(=O)NCc3ccc(F)cc3)[C@H](c3ccc(O)cc3)N2C1=O,1.03,0.0289,-0.0756,-0.295 (inactive),0.807,0.819,0.116,0.111,0.284,-0.445,1.11,-0.738,0.1,1.35,-0.166,-0.147,0.191,-0.319,1.03,0.896
